Laboratory results taken from PubChem BioAssay (NCI).
The panel holds about 83,000 compounds, 20% with a hit somewhere; the sample as a whole holds those more often.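 In brief: 96-well plates, 48 h treatment, single concentration, percent growth endpoint.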 Calls of active or inactive are those of the source. How the source made its calls: active means growth percent below 10; inactive means the rest.

Legend:
Assay in all cases: NCI-60 one-dose screen, 48 h (100 = growth as untreated, 0 = no growth, -100 = all killed)
Details in all cases: 10 µM unless noted
[1] = system: NCI-H23 lung
[2] = system: NCI-H226 lung
[3] = system: NCI-H322M lung
[4] = system: HOP-62 NSCLC
[5] = system: NCI-H460 lung
[6] = system: HOP-92 NSCLC
[7] = system: NCI-H522 lung
[8] = system: A549/ATCC NSCLC
[9] = system: 786-0 renal
[10] = system: COLO 205 colon
[11] = system: DU-145 prostate
[12] = system: K-562 leukemia
[13] = system: MALME-3M melanoma
[14] = system: MDA-MB-231 breast
[15] = system: RXF 393 renal
[16] = system: SF-268 CNS
[17] = system: SF-295 CNS
[18] = system: SF-539 CNS
[19] = system: UACC-257 melanoma
[20] = system: M14 melanoma

Measured: growth

C=C(C)[C@@H]1CC[C@]2(C(=O)O)CC[C@]3(C)[C@H](CC[C@@H]4[C@@]5(C)C[C@@H](CC#Cc6ccccc6C)C(=O)C(C)(C)[C@@H]5CC[C@]43C)[C@@H]12
active: [7] -4.68% | [10] -7.56%
inactive: [1] 18.2% | [2] 23.7% | [3] 36.4% | [4] 32.5% | [5] 16% | [6] 38.1% | [8] 26.7% | [9] 34.4% | [11] 34.4% | [12] 14% | [13] 61.1% | [14] 48.2% | [15] 51.8% | [16] 48.4% | [17] 33.1% | [18] 36% | [19] 39.9% | [20] 40.6%

O=C(CSC(=S)N1CCCCC1)Nc1ccccc1
inactive: [1] 97.4% | [2] 94.5% | [3] 101% | [4] 100% | [5] 104% | [6] 99.6% | [7] 82.3% | [8] 87.9% | [9] 97% | [10] 112% | [11] 106% | [12] 90.2% | [13] 101% | [14] 103% | [15] 110% | [16] 93.3% | [17] 103% | [18] 101% | [19] 92.4% | [20] 98.6%

O=C(CCCC(=O)Nc1ccc(-n2nnc3cc(Cl)c(Cl)cc32)cc1)Nc1ccc(-n2nnc3cc(Cl)c(Cl)cc32)cc1
inactive: [1] 40.2% | [2] 49.9% | [3] 59.9% | [4] 28% | [5] 14.9% | [6] 77.6% | [7] 37.4% | [8] 34% | [9] 49.6% | [10] 72.2% | [11] 33.6% | [12] 54.8% | [13] 48.2% | [14] 49.9% | [15] 48.1% | [16] 60.8% | [17] 53.1% | [18] 56.7% | [19] 66.5% | [20] 68%

N#CC(C#N)=C1NC(c2ccccc2)=C(c2ccccc2)C(c2ccccc2Cl)=C1C#N
inactive: [1] 93.5% | [2] 108% | [3] 107% | [4] 109% | [5] 111% | [6] 109% | [7] 85.5% | [8] 84% | [9] 97.6% | [10] 123% | [11] 112% | [12] 98.1% | [13] 108% | [14] 110% | [15] 121% | [16] 109% | [17] 101% | [18] 108% | [19] 75% | [20] 106%

NC(=O)CN1C(=O)c2ccccc2C1=O
inactive: [1] 98.8% | [2] 101% | [3] 99.1% | [4] 101% | [5] 106% | [6] 96.7% | [7] 88.3% | [8] 103% | [9] 102% | [10] 110% | [11] 101% | [12] 96% | [13] 97.5% | [14] 101% | [15] 114% | [16] 97.3% | [17] 95.3% | [18] 106% | [19] 106% | [20] 102%

CC[C@]12C=CCN3CC[C@@]4(c5ccc(OC)cc5N(C)[C@H]4[C@@](O)(C(=O)OC)[C@@H]1OC(=O)CCC(=O)O[C@H]1CC[C@H]4[C@@H]5CC[C@H]6CC(=O)CC[C@]6(C)[C@H]5CC[C@]14C)[C@@H]32
inactive: [1] 38.5% | [2] 35.4% | [3] 68.3% | [4] 32.7% | [5] 13.8% | [8] 13.2% | [9] 30.8% | [11] 43.7% | [13] 42.5% | [14] 34.6% | [15] 25.9% | [16] 46.2% | [18] 47.3% | [19] 26.9% | [20] 26%
active: [6] -2.92% | [7] 2.12% | [10] -22.1% | [12] 8.73% | [17] 7.7%

O=C(CCc1nnco1)c1nc2ccc([N+](=O)[O-])cc2[nH]1
inactive: [1] 86.3% | [2] 99.4% | [3] 99.1% | [4] 113% | [5] 108% | [6] 119% | [7] 101% | [8] 100% | [9] 111% | [10] 121% | [11] 107% | [12] 113% | [13] 105% | [14] 90.5% | [15] 117% | [16] 102% | [17] 102% | [18] 104% | [19] 112% | [20] 103%

Cc1c(Cl)cccc1NC(=O)c1sc2nc3c(cc2c1N)CCCCCC3
active: [5] 8.77% | [7] -27.7% | [10] -12% | [11] 9.29% | [12] 9.93% | [18] 0.159% | [20] 8.66%
inactive: [1] 42.7% | [2] 52.2% | [3] 45.6% | [4] 30.6% | [6] 29.3% | [8] 19.1% | [9] 23.3% | [13] 58% | [14] 34.2% | [15] 12.2% | [16] 35.7% | [17] 24.6% | [19] 59.6%
